PubChem BioAssay AID434970 (Sanford-Burnham Center for Chemical Genomics, 2010)
Out of some 11,000 compounds screened, about 310 (2.8%) were called active. No stated cut-off is given here; in the data, active means activity change below about -85%; inactive means the rest. The full list was thinned out, with actives kept by preference.

The compounds below were run on intestinal alkaline phosphatase [Mus musculus] (assay: activators of mouse IAP, confirmation, biochemical, luminescence, single concentration (AID 434970)). Settings: purified mouse IAP, CDP-Star luminescence, 30 min, at 10 µM; activation factor: measured here: IAP activation factor, stronger effect = higher value; activity change, negative = activation: stronger effect = lower value.

SMILES	activation factor	activity change, negative = activation
CCOC(=O)C1=CN(Cc2ccco2)S(=O)(=O)NC1c1cccc(OC)c1 (stereo not drawn)	0.986	1.35% (inactive)
CCN(CC)C(=O)[C@H]1CC(CC(=O)NC/C=C(\C)CCC=C(C)C)C(=O)N2CCc3c([nH]c4ccc(OC)cc34)[C@]12C (stereo partly drawn)	1.25	-24.9% (inactive)
O=C(Nc1ccc(Cl)cc1)C1CC(=O)n2c(nc3ccccc32)N1 (stereo not drawn)	2.06	-106% (active)
Cc1ccc(OCCCC(=O)Nc2nncs2)cc1	1	-0.3% (inactive)
Cc1ccc(-c2cc(C(F)F)n3ncc(C(=O)N4CCN(c5cccc(C)c5C)CC4)c3n2)cc1	0.892	10.8% (inactive)
FC(F)(F)c1ccc(NC(=S)NCc2ccccc2)cc1	1.41	-41% (inactive)
C/C(=N\NC(=O)c1nn(C)cc1Br)c1cccc(NC(=O)C2CCCC2)c1	1.03	-3.45% (inactive)
Fc1ccc2[nH]c3c(NCc4ccccc4)ncnc3c2c1	2.25	-125% (active)
CCOc1ccc(N2CC(C(=O)NCCCN3CCOCC3)CC2=O)cc1 (stereo not drawn)	0.917	8.3% (inactive)
CC(C)=CCC/C(C)=C/CNC(=O)C[C@H]1C[C@H](C(=O)N(C(C)C)C(C)C)[C@@]2(C)c3[nH]c4cc(-c5ccco5)ccc4c3CCN2C1=O	1.39	-39.4% (inactive)
Cc1ccc(NC(=O)Cn2cnc(C(=O)Nc3ccc(C)c(C)c3)n2)cc1C	1.05	-4.9% (inactive)
O=C(CN1CCCCCC1)Nc1ccccc1F	0.954	4.6% (inactive)
COC(=O)c1ccc(NC(=S)NC2CC3CCC2C3)cc1 (stereo not drawn)	1.56	-56% (inactive)
Cn1cccc1C(=O)OCC(=O)Nc1ccc2c(c1)CCC2	1.05	-5.05% (inactive)
Cc1ccc(NC2=NC(C(=O)Nc3ccc(C)c(C)c3)CC(=O)N2)cc1 (stereo not drawn)	0.958	4.15% (inactive)
Cn1c(COc2ccc3ccccc3c2)nnc1SCC(=O)O	0.952	4.85% (inactive)
O=C(CSc1nc2cccnc2n1Cc1ccccc1)N1CCCC1	1.07	-7.2% (inactive)
Cc1c(Cl)cccc1NC(=O)CCN1CCCCCC1	0.984	1.6% (inactive)
O=C(Cc1ccc(Cl)cc1)Nc1cccc(S(=O)(=O)N2CCCCC2)c1	1.4	-40.2% (inactive)
Cc1ccc(NC(=S)NC2CCSc3ccccc32)cc1C (stereo not drawn)	2.71	-172% (active)
O=C(Nc1ccccc1)Nc1cccc2ccccc12	1.79	-78.8% (inactive)
Cc1cc(C)cc(NC(=O)C2CCN(S(=O)(=O)c3ccc4c(c3)NC(=O)C(C)S4)CC2)c1 (stereo not drawn)	1.96	-96% (active)
COc1ccc(CNc2ncnc3c2[nH]c2ccccc23)cc1	2.71	-171% (active)
CCCn1ncc(CN2CCC(C(=O)Nc3cccc(-c4cccc(F)c4)c3)CC2)c1C	5.28	-428% (active)
CCOC(=O)c1ccc(NC(=S)NCCc2ccccc2F)cc1	1.3	-29.6% (inactive)

SMILES	activation factor	activity change, negative = activation
CSc1cccc(NC(=O)Nc2ccccc2)c1	2.1	-110% (active)
CSc1ccc(-c2nc(CSCC(=O)NCCCN3CCOCC3)c(C)o2)cc1	0.847	15.3% (inactive)
Cc1c(Cl)cccc1NC(=S)NCCC(c1ccccc1)c1ccccc1	4.75	-375% (active)
O=C(Nc1ccc(F)c(Cl)c1)Nc1csc2ccccc12	2.15	-115% (active)
O=C(Nc1cccc(-c2cccc(Cl)c2)c1)C1CCN(C2CCC2)CC1	3.94	-294% (active)
C=CCNC(=O)c1nc2ccccc2s1	0.92	8% (inactive)
O=C(Nc1ccc(Br)cc1)Nc1ccccc1Cl	1.39	-39.4% (inactive)
COC(=O)Nc1ccc2c(c1)OCO2	0.903	9.6% (inactive)
O=C(Nc1cccn(Cc2ccc(F)cc2)c1=O)NC1CCCCC1	0.962	3.75% (inactive)
CC(=O)c1sc(Nc2nc(C)cc(C)n2)nc1C	0.928	7.2% (inactive)
S=C(NCCC(c1ccccc1)c1ccccc1)Nc1ccccc1Cl	1.84	-84.1% (inactive)
CC1(C)N=C(SCC(=O)Nc2ccccc2)C(c2ccc(Cl)cc2)=N1	0.943	5.75% (inactive)
Cc1ccc(C(C)NC(=S)NCc2ccc(F)cc2)c(C)c1 (stereo not drawn)	1.39	-38.5% (inactive)
O=C(CCCNS(=O)(=O)c1cccs1)N1CCN(c2ccc(F)cc2)CC1	0.934	6.55% (inactive)
O=C1CCCCCN1Cc1nnc(SCc2nc3ccccc3s2)n1-c1ccccn1	0.923	7.7% (inactive)
Cc1csc(C(=O)O)c1-n1cccc1	0.908	9.2% (inactive)
CN1CCN(CCc2nc3cc(NC(=O)COc4ccccc4)ccc3n2C)CC1	0.96	4.05% (inactive)
O=C(CSc1nnc(Cn2nnc3ccccc32)o1)Nc1ccc(Cl)cc1	0.985	1.5% (inactive)
CC(C)c1ccc(NC(=S)NCc2ccc3c(c2)OCO3)cc1	1.36	-36.3% (inactive)
O=C(NCCc1ccc(Cl)cc1)Nc1cccc(Cl)c1	1.92	-92.5% (inactive)
CCc1nnc(NC(=O)C2CCCN2C(=O)Nc2ccccc2OC)s1 (stereo not drawn)	1.12	-12.2% (inactive)
CCOC(=O)C1=CNS(=O)(=O)NC1c1ccc(C)cc1 (stereo not drawn)	0.96	4.05% (inactive)
CN(c1ccccc1C(=O)NCc1ccccn1)S(C)(=O)=O	1.03	-3.4% (inactive)
COc1ccc(CNC(=O)Nc2cccc(C(F)(F)F)c2)cc1OC	2.21	-121% (active)
Cn1nc(C(=O)Nc2cccc(C(F)(F)F)c2)ccc1=O	1.13	-12.9% (inactive)

SMILES	activation factor	activity change, negative = activation
COc1ccc(C(=O)O)cc1S(=O)(=O)Nc1cccc(C)c1	0.988	1.25% (inactive)
CC(=O)OC(C(=O)NC1CCCCC1)c1cccc(C)c1 (stereo not drawn)	1.04	-4.4% (inactive)
COc1cccc(NC(=O)Nc2cc(NC(=O)Nc3cccc(OC)c3)c(C)nc2C)c1	1.65	-65.3% (inactive)
CC(C)Cc1ccc(CN2CCC(n3nccc3NC(=O)C3CCCC3)CC2)cc1	1.98	-98.2% (active)
C=CCN(C(=O)CNC(=O)c1ccco1)C(C(=O)NC1CCCCC1)c1ccc(F)cc1 (stereo not drawn)	1.05	-5.3% (inactive)
CC(C)c1ccc(N(CC(=O)Nc2ccc(S(=O)(=O)N3CCOCC3)cc2)S(C)(=O)=O)cc1	1.12	-12.1% (inactive)
C=CCn1c(Br)nc2c1c(=O)[nH]c(=O)n2C	0.97	2.95% (inactive)
FC(F)Sc1ccc(NC(=S)NC2CCCCC2)cc1	1.25	-24.7% (inactive)
CCOC(=O)C1=C(C)N(C[C@@H]2CC[C@@H](Cc3ccc(-c4ccccc4)cc3)O2)C(=O)NC1c1ccc(-c2ccccc2)cc1 (stereo partly drawn)	1.12	-12.1% (inactive)
CC(C)(C)c1ccc(OCC(=O)NCc2ccco2)c(Br)c1	0.869	13.1% (inactive)
O=C(O)Cn1c(SCc2cccc3ccccc23)nc2ccccc21	1.09	-9.2% (inactive)
COc1cccc(N/C(C)=C/C(=O)c2ccc(Br)cc2)c1	1	-0.05% (inactive)
COc1ccccc1C(=O)Nc1cccc(SC)c1	1.12	-11.6% (inactive)
Cc1ccc(CNC(N)=S)cc1	1.06	-6.15% (inactive)
O=C(Nc1ccc(Cl)cc1)Nc1ccc(Cl)c(Cl)c1	2.27	-127% (active)
Cc1cccc(Cn2cnc3c(NS(C)(=O)=O)c(C)c(C)cc32)c1	1.13	-12.6% (inactive)
COc1ccc(CN(CC(O)COCc2ccccc2)S(=O)(=O)c2ccccc2Br)cc1OC (stereo not drawn)	1.04	-3.55% (inactive)
COc1cc(NC(=O)NCC2CCN(Cc3ccccc3F)CC2)cc(OC)c1	2.67	-167% (active)
CCOC(=O)c1ccc(NC(=O)NC2CCN(CC(=O)NCc3ccc4c(c3)OCO4)CC2)cc1	1.61	-60.6% (inactive)
COC(=O)c1sccc1NC(=O)c1cc(OC)cc(OC)c1	0.928	7.2% (inactive)
S=C(NCCN(C1CCCCC1)C1CCCC1)Nc1cccc(Cl)c1	1.69	-68.5% (inactive)
Cc1ccccc1NC(=O)NCCCN1CCN(c2ccccc2)CC1	1.27	-27.2% (inactive)
COc1ccc(NC(=O)C(=O)NCCN2CCN(C(=O)C(c3ccccc3)c3ccccc3)CC2)cc1	1.05	-5.05% (inactive)
S=c1[nH]ncn1/N=C/c1ccc(N2CCOCC2)cc1	1	-0.35% (inactive)
